According to the supplement of paper PMC11417369:
± gives the standard deviation of the averaged measurements. In all, about 25,000 sequences were measured (“ln(normalized median fluorescence intensity)”: median about 8.9, highest 2% from about 10 on). The sample as a whole holds a higher share of the highest values than the screen did.

test system: PfAP2-LT AP2 domain (GST-tagged); assay: gcPBM binding intensity (ln(normalized median fluorescence intensity)); higher = stronger DNA binding
Summary of the method: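 The binding buffer was 1× PBS containing 1% milk, 0.2 mg/ml BSA, 0.5% salmon testes DNA and 0.03% Triton X-100. In it, GST-tagged P. falciparum DNA-binding domains expressed in E. coli were applied for 1 h to an Agilent 4 × 180k array of primer-extended double-stranded 36-bp intergenic genomic probes plus negative controls. Binding intensity, read with Alexa488 anti-GST antibody and a 488 nm scan, is the highest Masliner-normalised natural-log median intensity across replicate spots of either probe orientation.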

Sequence | gcPBM binding intensity (ln)
AAACAAAATGGTAACACACACATATATAAATATGTA [CACACA_site6994] | 9.38 ± 0.47
TATAACATAAAACACACACACATACATACACAAAAA [CACACA_site1804] | 10.1 ± 0.15
GGAAAAAAATATAAAAGTACTTTTTATTTATTTTAT [XGTACX_site7418] | 8.4 ± 0.51
ATTTAATAAAAAAAAAAAATATTGTAGAATATGATG [GTGCAC_negctrl_site195] | 8.27 ± 0.52
CAAACCCACGGACACACACACACAAAAATGATTAAA [CACACA_site5365] | 9.71 ± 0.38
TAAAAAATATTATATACACACAGTATAAAAAAAAAT [CACACA_site4012] | 8.95 ± 0.49
AAAATACCCGGACACACACACATATATATATATATT [CACACA_site6137] | 9.88 ± 0.49
GTTACACCAACAAACACACACACACCGACACCCAAA [CACACA_site5361] | 10.1 ± 0.17
TTATATATGTATTAATGTACATAGTTGAGAAAGGTA [XGTACX_site1511] | 8.78 ± 0.34
AATAAAATATAATAATTAATATATATATATATATAA [GTGCAC_negctrl_site457] | 8.65 ± 0.45
ATATTATATATGTATAGTACATATTATAAGAAAAAT [XGTACX_site3457] | 8.87 ± 0.65
AACACGCACAGACACACACACAAAAATGATTAAAAA [CACACA_site7195] | 9.71 ± 0.61
ATAAATACAGATAACACACACATATATATATATATA [CACACA_site5431] | 10.225 ± 0.0071
CAACATATATTAATATGTACATATATATAGATATAT [XGTACX_site4107] | 8.81 ± 0.44
AAACTTGACGAACACACACACACATATATAAAAAAA [CACACA_site6494] | 10.1 ± 0.4
AAAAAAAAAAAACACACACACACATTCAATATAAAA [CACACA_site40] | 9.76 ± 0.28
TAATAATAGTCTAATACATGCATCGATAACGGAACT [TGCATGCA_site98] | 8.82 ± 0.32
AGTATATATACACAAGGGGAATACATATACAAAATT [TGCATGCA_negctrl_site244] | 9.04 ± 0.46
TTTATTTATTATTGTTGTACACTTTTTATAAAAAAA [XGTACX_site5114] | 8.57 ± 0.53

Sequence | gcPBM binding intensity (ln)
TACTAAGAAGTATTTACACACCAACAAGGCGAAAAA [CACACA_site2944] | 8.88 ± 0.44
CAAAAGCGATACGGCACACATTTCCTGTTTAAATGA [CACACA_site5519] | 8.99 ± 0.58
TTCAACGTTTTGGAATGTACAGAAAGGTATCCATCA [XGTACX_site179] | 8.62 ± 0.42
AAATAAATAAATTAACGTACATAATAACATTAATAT [XGTACX_site8567] | 8.86 ± 0.47
TATATTATTTATATTTGTACACAGCGATATGAAATA [XGTACX_site987] | 8.56 ± 0.46
AAAAAATCAAAACACACACACACACTAGAAAAAAAA [CACACA_site4909] | 10.1 ± 0.49
AAAAAAAAAAAACACACACACACACCGACAAAATAT [CACACA_site8411] | 10.4 ± 0.25
CATATACATACACATACACACATACACCCATACACA [CACACA_site8514] | 9.68 ± 0.29
AAATGTACAGGACGCACACACATATATATATATATA [CACACA_site3674] | 10.11 ± 0.05
AAACGTGCGTATATGTGTACGCATATATATATATAT [XGTACX_site5252] | 10.2 ± 0.34
GCACACACAAAAAAAGCATGCATACTAGCTATTTTT [TGCATGCA_site18] | 9.37 ± 0.42
TTATGATCATTTATATGTACACATAATTTTTGTGCT [XGTACX_site5568] | 9.03 ± 0.44
TAAACAGAAGCACATACACACACTCAAAAAAAAAAA [CACACA_site3051] | 9.53 ± 0.39
AAAAGATAAAATTATGCACACATACGAATAATTTTA [CACACA_site8497] | 8.92 ± 0.48
TTAACAAATAAACACACACACACACCCAAAAAAAAA [CACACA_site8068] | 10.3 ± 0.2
CACCCACACCAACACACACACATATATAATATATAT [CACACA_site595] | 9.88 ± 0.33
ATAAGGATCAGACACAAACACACATATATATATATA [CACACA_site558] | 10.1 ± 0.13
AATATTCTATATGATACATGCATGATGGAATAAAAA [TGCATGCA_site980] | 8.93 ± 0.3
TTTATATTGATATATACACACATATACATCCTATTT [CACACA_site7442] | 9.11 ± 0.42

Sequence | gcPBM binding intensity (ln)
ATCGTAGTATAATATGAACACACACCCACCCACAAA [CACACA_site8616] | 9.71 ± 0.29
AGCACCCACCAACACACACACACACCCACCCACCCA [CACACA_site8011] | 10.3 ± 0.11
ATATATATATATTCCACACACACACCCAAAAAAAAA [CACACA_site3649] | 9.745 ± 0.05
ACAAGACAGATATATACACACATACATACATACATA [CACACA_site7472] | 9.43 ± 0.37
ATAAAAAGGAGACACACACACACACGCATATTTATA [CACACA_site6551] | 10.3 ± 0.26
AACATTATAAGACACACACACACATATATATATATA [CACACA_site8259] | 10.3 ± 0.3
TTAAAAAAAAAACACACACACATACACATATATATA [CACACA_site3299] | 9.91 ± 0.2
CTCTTGTCATTTTGCACACACACATGGATAGGTTAT [CACACA_site5655] | 9.81 ± 0.33
AAAAAAAAAAAACACACACACACACCCATACATACA [CACACA_site707] | 10.4 ± 0.14
TAATATTTCGCACTGTGTACTGAAATATTTATATCG [XGTACX_site516] | 8.76 ± 0.36
ATATGGAATAATACGCGTACACACATATATATATTA [XGTACX_site307] | 9.34 ± 0.3
CAAAATAATATATATACACACACACCGATATATATA [CACACA_site8082] | 9.81 ± 0.18
TTCCCCCCCAGACACACACACACATACATACCACAT [CACACA_site2305] | 11.1 ± 0.77
TTTTTTTTTTTTTGATGTACTTATTTAATAAGATAT [XGTACX_site376] | 8.38 ± 0.47
AACACATACAGACACACACACAAAAAAAAAAAAAAA [CACACA_site6322] | 9.58 ± 0.78
TACAAAATGGGGAACACACACATATATATATATATA [CACACA_site3844] | 10.2 ± 0.05
TGCATTATATTAAATTTTTTATTTGTTGATGTTATA [GTGCAC_negctrl_site371] | 8.57 ± 0.47
AAAAAATACAAACACACACACACACCCATATATATA [CACACA_site3560] | 10.21 ± 0.057
TCGTAAACATATTGAAAAATATAAAAAGGGGTAATA [CACACA_negctrl_site619] | 8.71 ± 0.56
